Source: PubChem BioAssay (EPA / NIEHS)
Inconclusive results are not listed. Calls of active or inactive are those of the source. The calls were made as follows: active = hit-call score of the fitted dose curve at least 0.9, where 1 is the maximum; inconclusive = response in the unintended direction; inactive = score below 0.9.

Test: ATG_XTT_Cytotoxicity: Cytotoxicity Assessment in the Attagene TRANS-FACTORIAL HepG2 Assay (AID 2283584)
Procedure, shortened: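 Cells: human HepG2, transiently transfected with MRTU reporter constructs. Exposure 24 h. Readout: XTT, cell number. Baseline/neg ctrl DMSO; loss-of-signal scored.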

SMILES	outcome
COc1nn(C(=O)NS(=O)(=O)c2ccccc2OC(F)(F)F)c(=O)n1C	inactive
C=CCOC(N)=O	inactive
CCCSP(=S)(OCC)Oc1ccc(Cl)cc1Cl (stereo not given)	inactive
O=CCCl	inactive
c1ccc2sc(SNC3CCCCC3)nc2c1	inactive
Brc1c(Br)c(Br)c(Oc2c(Br)c(Br)c(Br)c(Br)c2Br)c(Br)c1Br	inactive
C[C@]12CC[C@@H](O)C[C@@H]1CC[C@@H]1[C@@H]2CC[C@]2(C)C(=O)CC[C@@H]12	inactive
CC(C)(C1CCC(O)CC1)C1CCC(O)CC1 (stereo not given)	inactive
CC(C)[N+](=O)[O-]	inactive
CC(C)(COCC1CO1)COCC1CO1 (stereo not given)	inactive
CS(=O)(=O)c1ccc(C(=O)C2C(=O)CCCC2=O)c(Cl)c1COCC(F)(F)F	inactive
CCCCS(=O)(=O)Cl	inactive
Nc1ccc(-c2ccccc2)cc1	inactive
CCCCCCCCBr	inactive
N#Cc1ccc(Cl)cc1	inactive
C#C[C@]1(O)CC[C@H]2[C@@H]3CCC4=CC(=O)CC[C@]4(C)[C@H]3CC[C@@]21C	inactive
CCOC(=O)Cc1ccccc1	inactive
Cc1cc(C(F)(C(F)(F)F)C(F)(F)F)ccc1NC(=O)c1cccc(I)c1C(=O)NC(C)(C)CS(C)(=O)=O	inactive

SMILES	outcome
CC1(C)COP(Oc2ccccc2)OC1	inactive
C[As+](C)(C)CC(=O)[O-]	inactive
O=NN1CCOCC1	inactive
CN(N=O)c1ccc([N+](=O)[O-])cc1	inactive
CN(C)CCN(C)C	inactive
COc1ccc([N+](=O)[O-])cc1O	inactive
NNCCO	inactive
CCOP(=O)(OCC)SCCSCC	inactive
O=C/C(Cl)=C(/Cl)C(=O)O	inactive
Oc1c(Br)cc(Br)cc1Br	inactive
Oc1cccc(-c2ccccc2)c1	inactive
CCOP(=S)(OCC)SCS(=O)(=O)C(C)(C)C	inactive
OC(Cc1ccccc1Cl)(Cn1cncn1)C1(Cl)CC1 (stereo not given)	inactive
CCOCn1c(-c2ccc(Cl)cc2)c(C#N)c(Br)c1C(F)(F)F	inactive
C[C@@H]1O[C@@H](O[C@H]2C[C@@H](O)[C@]3(CO)[C@H]4[C@H](O)C[C@]5(C)[C@@H](C6=CC(=O)OC6)CC[C@]5(O)[C@@H]4CC[C@]3(O)C2)[C@H](O)[C@H](O)[C@H]1O	inactive
NC(=O)c1ccc(N)nc1	inactive
C=CCCl	inactive
